Assay results published in PubChem BioAssay AID1212 (NMMLSC, 2008).
Values without a mark were called inactive. Calls of active or inactive are those of the source.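 Rule for the calls: active = blocks over 60% of fluorescent estradiol binding at 10 µM; inactive = the rest.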

Target: G-protein coupled estrogen receptor 1 (Homo sapiens) (UniProt Q99527)
Test: GPR30 competitive binders vs fluorescent estrogen, primary screen, cell-based, Cos7 GPR30-GFP, flow cytometry, 10 µM (AID 1212)
Conditions: fluorescent estrogen competition, at 10 µM; active compounds read high

Row | Structure (SMILES) | outcome | inhibition
1 | CCCOc1cc2oc(=O)c3c(c2cc1CC)CCCC3 | inactive | –
2 | CC1CCN(Cc2c(O)ccc3c4c(c(=O)oc23)CCC4)CC1 | inactive | –
3 | CC1CCC2(C)c3[nH]c4ccccc4c3CCN2C1=O (configuration not stated) | – | 2%
4 | Cc1nc2ccccc2n1-c1cc(C(C)(C)C)c(O)c(C(C)(C)C)c1 | inactive | –
5 | CCc1cc2c3c(c(=O)oc2cc1OCC(=O)O)CCCC3 | – | 10%
6 | COc1cc([N+](=O)[O-])cc2c1NC(c1ccccc1)C1CC=CC21 (configuration not stated) | – | 34%
7 | COc1ccc(C2(CNCC(N)=O)CCCC2)cc1OC | inactive | –
8 | COc1cc([N+](=O)[O-])cc2c1NC(c1ccccc1Cl)C1CC=CC21 (configuration not stated) | inactive | –
9 | O=C(O)c1ccc2c(c1)C1C=CCC1C(c1cccc([N+](=O)[O-])c1)N2 (configuration not stated) | – | 57%
10 | COc1cc([N+](=O)[O-])cc2c1NC(c1ccc(Br)cc1)C1CC=CC21 (configuration not stated) | inactive | –
11 | Cc1cc(C(C)CO)cc(C(C)(C)C)c1O (configuration not stated) | inactive | –
12 | CC1(C)CC(=O)C=C(NC2CC(C)(C)NC(C)(C)C2)C1 | inactive | –
13 | CCC(Oc1ccc2c3c(c(=O)oc2c1C)CCC3)C(=O)OC (configuration not stated) | inactive | –
14 | Cc1ccc(-n2cc3c(c(C#N)c2=N)CC(C)(C)CC3=O)cc1 | inactive | –
15 | CC(Nc1ccc(N2CCNCC2)cc1[N+](=O)[O-])C12CC3CC(CC(C3)C1)C2 (configuration not stated) | inactive | –
16 | CC(C)COc1ccc2c(c1)c1c3n2CCNC3CCC1 (configuration not stated) | inactive | –
17 | COc1ccc2[nH]c3c(c2c1)CCNC3=O | – | 15%
18 | CCCCCCc1cc2c3c(c(=O)oc2cc1OCC(=O)OC)CCC3 | inactive | –
19 | CCOc1cc2c(c([N+](=O)[O-])c1)NC(c1ccccc1)C1CC=CC21 (configuration not stated) | – | 38%
20 | COc1cc([N+](=O)[O-])cc2c1NC(c1ccc(Cl)cc1)C1CC=CC21 (configuration not stated) | – | 9%
21 | CCCOc1cc(OCCC)c2c3c(c(=O)oc2c1)CCCC3 | inactive | –
22 | CC(C)CN(Cc1c(O)ccc2c3c(c(=O)oc12)CCC3)CC(C)C | – | 3%
23 | C=C1c2ccc(OC)cc2NC(=O)N1c1ccccc1 | inactive | –
24 | O=c1oc2c(CN3CCCC3)c(O)ccc2c2c1CCC2 | inactive | –
25 | CCOc1cc2c(cc1OCC)C(C(CC)CC)NCC2 (configuration not stated) | inactive | –
26 | O=C(O)c1ccc([N+](=O)[O-])c2c1NC(c1ccccc1)C1CC=CC21 (configuration not stated) | – | 100% (active)
27 | CCc1cc2c3c(c(=O)oc2cc1OCC(=O)OC)CCCC3 | inactive | –
